Calls of active or inactive are those of the source.
How the values were obtained:
Albumin (Bos taurus) = Albumin (Bos taurus) (UniProt P02769); test: bovine serum albumin binders on microarray, profiling panel, artefact control for SMM control protein annotation, biochemical, small-molecule microarray, Alexa647 label, 635/667 nm fluorescence (AID 1118); conditions: BSA-A647 binding, fluorescence 635 nm, higher = more signal;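 further: score merges 667 nm emission intensity and signal-to-noise per printed compound spot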
[1] = small-molecule microarray binders of probe aXIP, primary screen, biochemical, NeuroSMM set, 635/667 nm fluorescence (AID 1119); conditions: higher = more signal, called active from +8 up or from −8 down;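 further: probe is the protein aXip251-270 applied at 1 µg/mL to compound-printed slides; binding of probe to printed compounds measured as 667 nm fluorescence plus signal to noise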
[2] = small-molecule binders of probe aNOTCH3, primary screen, biochemical, small-molecule microarray, 635/667 nm fluorescence (AID 1120); conditions: higher = more signal;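 further: probe is a biotin-tagged antibody raised against NOTCH3 rather than NOTCH3 protein; score merges spot fluorescence near 667 nm with spot signal to noise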
[3] = small-molecule binders of probe aNOTCH2, primary screen, biochemical, small-molecule microarray, 635/667 nm fluorescence (AID 1121); conditions: higher = more signal;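 further: score merges feature fluorescence read at 667 nm with its signal to noise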
[4] = molecular target: Carbonic anhydrase 2 (Homo sapiens) (UniProt P00918); test: CAII small-molecule binders, profiling panel, biochemical, small-molecule microarray, Alexa647-labelled CAII (AID 1122); conditions: CAII-A647 binding fluorescence, higher = more signal
[5] = COS7 lysate on small-molecule microarray, probe aHis, 635 nm (AID 1123); conditions: COS7 cell lysate, fluorescence, higher = more signal;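 further: z-score combines 667nm fluorescence intensity with signal-to-noise per printed compound spot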
[6] = compound binding in COS7 lysate, probe aLAP1, primary screen, cell lysate, small-molecule microarray (AID 1124); conditions: probe aLAP1, fluorescence, higher = more signal;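 further: lysate comes from COS7 cells expressing LAP1 and is applied at 0.3 µg/mL; score merges spot fluorescence near 667 nm with signal-to-noise over triplicate slides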
Sam68 (KHDRBS1) = test: Sam68 small-molecule binders, primary screen, biochemical, small-molecule microarray, 635 nm fluorescence (AID 1125); conditions: small-molecule microarray binding, higher = more signal;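 further: score merges 667 nm channel intensity with signal to noise over triplicate slides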
[7] = system: Chordin-like protein 2 (CHRDL2); test: CHRDL2 small-molecule binders, primary screen, biochemical, small-molecule microarray, 635 nm fluorescence (AID 1126); conditions: small-molecule microarray binding, fluorescence 635 nm; higher = more signal;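 further: printed compound slides probed with Chrdl2 protein at 4 µg/mL for 1 h at 4 C; score merges 667 nm emission intensity with signal to noise over three replicate slides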
[8] = molecular target: Concanavalin-A (Canavalia ensiformis) (UniProt P02866); test: ConA small-molecule binders, primary screen, artefact control for SMM control protein annotation, biochemical, small-molecule microarray, Alexa647 label, 635 nm (AID 1127); conditions: ConA-A647 binding fluorescence, higher = more signal;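 further: z combines 667 nm emission intensity with signal-to-noise across three replicate slides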
[9] = anti-His antibody binders, primary screen, artefact control for SMM control protein annotation, biochemical, small-molecule microarray, 635 nm fluorescence (AID 1128); conditions: anti-His Alexa647 antibody binding, higher = more signal;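 further: score merges feature fluorescence with signal-to-noise for each printed compound spot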
[10] = system: Human papillomavirus type 1a E7 protein (residues 1-88); test: HPV1a E7 small-molecule binders, primary screen, biochemical, small-molecule microarray, residues 1-88, 635 nm (AID 1129); conditions: small-molecule microarray binding, fluorescence 635 nm; higher = more signal
[11] = molecular target: Focal adhesion kinase 1 (Homo sapiens) (UniProt Q05397); test: small-molecule microarray binders of FAK, primary screen, biochemical, 635/667 nm fluorescence, BSA, DTT (AID 1130); conditions: PTK2 binding, 635 nm fluorescence, higher = more signal;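 further: composite of spot emission at 667 nm and signal to noise over triplicate slides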
[12] = system: Fibrinogen (Alexa647-labelled); test: fibrinogen binders on compound microarrays, profiling panel, artefact control for SMM control-protein annotation, biochemical, small-molecule microarray, 635/667 nm fluorescence (AID 1131); conditions: fibrinogen-A647 binding fluorescence, higher = more signal;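 further: z-score merges 667 nm fluorescence with per-spot signal-to-noise over triplicate slides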
[13] = molecular target: Follistatin (Homo sapiens) (UniProt P19883); test: follistatin binders on small-molecule microarrays, primary screen, biochemical, small-molecule microarray, 635/667 nm fluorescence (AID 1132); conditions: FST binding, 635 nm fluorescence, higher = more signal
[14] = molecular target: Fibroblast growth factor 2 (Homo sapiens) (UniProt P09038); test: FGF2 binders on small-molecule microarrays, primary screen, biochemical, small-molecule microarray, 635/667 nm fluorescence (AID 1133); conditions: small-molecule microarray binding, FGF2, fluorescence 635/667; higher = more signal
[15] = mitochondrial membrane potential change in A549 cells, profiling panel, cell-based, JC-1 fluorescence, basal, 24 h, 100 nL (AID 1138); conditions: higher = more signal;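 further: A549 lung adenocarcinoma cells under basal conditions with no added stimulus; test concentration not given here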
Lefty1 = Lefty1 binders on small-molecule microarrays, primary screen, biochemical, small-molecule microarray, 635/667 nm fluorescence (AID 1139); conditions: small-molecule microarray binding, fluorescence 635/667; higher = more signal
[16] = system: wheat germ agglutinin (Triticum aestivum), Alexa647-labelled; test: wheat germ agglutinin binders on compound microarrays, profiling panel, artefact control for SMM control-protein annotation, biochemical, small-molecule microarray, 635/667 nm fluorescence (AID 1140); conditions: WGA-A647 binding, 635 nm fluorescence, higher = more signal;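 further: score merges 667 nm feature emission with signal to noise over triplicate slides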
[17] = molecular target: Luciferin 4-monooxygenase (Photinus pyralis) (UniProt P08659); test: firefly luciferase enzyme inhibitors, primary screen, biochemical, luminescence, purified enzyme, 2006 set (AID 1141); conditions: SteadyGlo luminescence, 30 min, higher = more signal, called active from +8 up or from −8 down;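 further: cell-free assay with purified firefly luciferase at 100 ng per well in PBS; test concentration not given here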
Chain of Luciferin 4-monooxygenase (Photinus pyralis) (P08659 whole entry, looked up): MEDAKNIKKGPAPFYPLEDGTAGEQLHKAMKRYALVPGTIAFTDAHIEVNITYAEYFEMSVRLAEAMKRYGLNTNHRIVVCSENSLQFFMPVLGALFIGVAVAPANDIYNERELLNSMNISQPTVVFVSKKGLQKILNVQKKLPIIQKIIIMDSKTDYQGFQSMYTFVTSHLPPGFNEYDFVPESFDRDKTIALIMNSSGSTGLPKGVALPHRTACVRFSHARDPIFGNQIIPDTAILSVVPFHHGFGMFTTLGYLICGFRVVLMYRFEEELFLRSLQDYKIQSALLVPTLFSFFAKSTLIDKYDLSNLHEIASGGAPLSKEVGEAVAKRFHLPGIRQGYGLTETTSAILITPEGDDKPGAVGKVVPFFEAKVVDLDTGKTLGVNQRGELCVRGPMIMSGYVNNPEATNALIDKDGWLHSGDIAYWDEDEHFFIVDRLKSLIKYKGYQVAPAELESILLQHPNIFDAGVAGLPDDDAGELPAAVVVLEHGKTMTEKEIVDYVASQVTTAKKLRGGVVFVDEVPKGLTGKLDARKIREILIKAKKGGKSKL

Chain of Albumin (Bos taurus) (P02769 whole entry, looked up): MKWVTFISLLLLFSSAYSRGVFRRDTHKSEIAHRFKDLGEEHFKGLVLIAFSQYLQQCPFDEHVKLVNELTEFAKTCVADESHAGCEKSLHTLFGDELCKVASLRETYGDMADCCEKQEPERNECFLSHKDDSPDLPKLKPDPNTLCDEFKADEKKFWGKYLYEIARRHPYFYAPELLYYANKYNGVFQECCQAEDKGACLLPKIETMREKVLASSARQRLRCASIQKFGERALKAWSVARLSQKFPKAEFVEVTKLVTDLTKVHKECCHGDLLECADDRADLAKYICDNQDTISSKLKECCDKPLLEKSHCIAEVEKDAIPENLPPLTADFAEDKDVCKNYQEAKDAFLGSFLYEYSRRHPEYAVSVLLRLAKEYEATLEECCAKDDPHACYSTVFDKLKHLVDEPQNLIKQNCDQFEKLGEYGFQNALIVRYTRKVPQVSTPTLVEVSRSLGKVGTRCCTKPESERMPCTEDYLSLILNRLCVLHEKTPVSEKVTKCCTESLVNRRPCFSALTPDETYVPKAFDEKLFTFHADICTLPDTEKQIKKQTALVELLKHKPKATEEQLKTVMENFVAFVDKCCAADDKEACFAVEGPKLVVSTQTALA
Chain of Fibroblast growth factor 2 (Homo sapiens) (P09038 whole entry, looked up): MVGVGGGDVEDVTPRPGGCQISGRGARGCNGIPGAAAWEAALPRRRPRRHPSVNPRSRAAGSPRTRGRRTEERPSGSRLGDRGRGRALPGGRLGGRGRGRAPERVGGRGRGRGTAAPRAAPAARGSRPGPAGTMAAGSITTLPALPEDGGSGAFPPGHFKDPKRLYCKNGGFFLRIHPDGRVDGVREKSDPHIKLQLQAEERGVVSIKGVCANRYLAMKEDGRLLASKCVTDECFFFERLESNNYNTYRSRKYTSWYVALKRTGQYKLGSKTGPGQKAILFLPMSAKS
Chain of Follistatin (Homo sapiens) (P19883 whole entry, looked up): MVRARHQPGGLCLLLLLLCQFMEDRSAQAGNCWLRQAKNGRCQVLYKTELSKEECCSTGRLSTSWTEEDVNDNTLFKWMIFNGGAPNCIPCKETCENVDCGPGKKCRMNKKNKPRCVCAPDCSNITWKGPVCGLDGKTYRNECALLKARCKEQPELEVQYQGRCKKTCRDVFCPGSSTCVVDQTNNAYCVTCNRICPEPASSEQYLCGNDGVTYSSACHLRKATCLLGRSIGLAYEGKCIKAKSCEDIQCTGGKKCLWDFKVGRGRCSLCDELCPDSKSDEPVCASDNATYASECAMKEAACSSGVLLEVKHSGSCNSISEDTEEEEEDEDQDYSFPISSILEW
Chain of Focal adhesion kinase 1 (Homo sapiens) (Q05397 whole entry, looked up): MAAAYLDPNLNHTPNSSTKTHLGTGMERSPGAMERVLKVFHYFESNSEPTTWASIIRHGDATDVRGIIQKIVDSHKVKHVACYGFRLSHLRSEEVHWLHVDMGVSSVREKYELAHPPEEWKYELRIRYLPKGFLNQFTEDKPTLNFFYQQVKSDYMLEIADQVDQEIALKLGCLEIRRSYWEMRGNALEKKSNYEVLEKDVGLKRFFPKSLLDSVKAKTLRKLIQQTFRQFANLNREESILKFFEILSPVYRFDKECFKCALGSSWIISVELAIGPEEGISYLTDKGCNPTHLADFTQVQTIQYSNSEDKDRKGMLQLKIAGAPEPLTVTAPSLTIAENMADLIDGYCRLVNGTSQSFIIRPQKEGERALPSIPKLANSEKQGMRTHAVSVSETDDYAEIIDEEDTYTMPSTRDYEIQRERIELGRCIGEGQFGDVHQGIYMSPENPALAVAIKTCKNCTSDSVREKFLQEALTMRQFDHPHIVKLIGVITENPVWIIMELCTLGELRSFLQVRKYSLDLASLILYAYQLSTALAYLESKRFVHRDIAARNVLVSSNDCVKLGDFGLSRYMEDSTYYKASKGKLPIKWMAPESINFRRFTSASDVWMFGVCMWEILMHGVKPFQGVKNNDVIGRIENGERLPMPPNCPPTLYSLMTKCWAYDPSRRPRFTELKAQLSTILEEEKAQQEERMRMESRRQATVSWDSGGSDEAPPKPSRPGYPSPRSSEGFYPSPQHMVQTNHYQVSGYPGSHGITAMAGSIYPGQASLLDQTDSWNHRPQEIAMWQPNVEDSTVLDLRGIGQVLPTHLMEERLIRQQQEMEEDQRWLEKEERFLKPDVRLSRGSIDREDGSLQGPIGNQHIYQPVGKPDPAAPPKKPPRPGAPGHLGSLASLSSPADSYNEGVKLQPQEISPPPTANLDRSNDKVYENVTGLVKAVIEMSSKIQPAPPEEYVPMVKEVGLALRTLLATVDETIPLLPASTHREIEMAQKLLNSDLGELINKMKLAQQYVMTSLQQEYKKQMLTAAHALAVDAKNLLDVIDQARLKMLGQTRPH
Chain of Concanavalin-A (Canavalia ensiformis) (P02866 whole entry, looked up): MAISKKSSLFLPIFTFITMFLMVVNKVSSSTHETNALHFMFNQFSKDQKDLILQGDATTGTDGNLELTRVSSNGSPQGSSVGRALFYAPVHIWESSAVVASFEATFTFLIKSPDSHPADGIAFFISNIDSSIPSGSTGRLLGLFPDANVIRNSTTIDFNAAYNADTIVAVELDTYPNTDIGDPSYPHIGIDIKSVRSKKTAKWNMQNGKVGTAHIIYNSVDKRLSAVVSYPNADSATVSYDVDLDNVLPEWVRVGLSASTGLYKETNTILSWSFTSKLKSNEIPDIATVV

Structure (SMILES)	composite z-score (Albumin (Bos taurus))	composite Z-score [1]	composite z-score [2]	composite z-score [3]	composite z-score [4]	composite z-score [5]	composite z-score [6]	composite z-score (Sam68 (KHDRBS1))	composite z-score [7]	composite z-score [8]	composite z-score [9]	composite z-score [10]	composite z-score [11]	composite z-score [12]	composite z-score [13]	composite z-score [14]	z-score [15]	composite z-score (Lefty1)	composite z-score [16]	z-score [17]
Cc1ccc(S[C@]2(C(=O)NCC(F)(F)F)CC(=O)N(Cc3ccccc3C(F)(F)F)[C@@H]2c2ccc(CO)cc2)cc1	-0.0912	0.0348 (inactive)	-0.233	-0.0861	0.653	1.24	1.26	-0.556	-1.45	-0.87	-0.344	-0.481	-1.09	-0.563	-1.11	-0.826	-0.144	-1.44	-0.564	0.714 (inactive)
C=CC[C@@]1(C(=O)N(C)C)N=C(c2ccc(OCCCO)cc2)O[C@@H]1c1ccccc1CN=[N+]=[N-]	0.738	0.153 (inactive)	0.438	0.0674	0.397	2.48	0.71	1.33	-0.201	1.12	2.69	1.22	0.188	0.985	1.36	1.83	3.32	0.561	1.12	-0.84 (inactive)
O=C1N(CCS(=O)(=O)c2ccccc2)c2ccccc2C[C@]12N=C(c1ccc(OCCCO)cc1)O[C@@H]2c1ccccc1	0.815	1.86 (inactive)	-0.221	-0.0694	0.584	3.22	2.17	1.29	1.25	1.05	2.16	0.806	0.311	0.783	1.41	1.71	0.972	0.393	0.392	-0.889 (inactive)
COC(=O)[C@@]1(Cc2ccccc2)[C@H]2c3cc(C(=O)N(C)C)n(CCSC(=N)N)c3C[C@H]2CN1C(=O)c1ccccc1	-0.107	1.22 (inactive)	0.0159	0.0591	0.877	0.778	1.63	-1.71	-0.721	-1.36	0.367	0.336	0.117	0.869	-0.239	0.277	0.378	-0.318	0.164	1.13 (inactive)
COc1ccc(C(O)C2C=CC3C(=O)N(c4ccccc4)C(=O)C3N2Nc2ccc(C#N)cc2)cc1OCc1ccccc1 (stereo not given)	1.06	-0.502 (inactive)	0.291	0.131	0.634	2.01	1.17	1.3	-0.333	1.1	1.86	1.21	1.3	0.506	0.636	-0.529	0.399	-0.56	1.15	0.188 (inactive)
O=C1O[C@@H](c2ccccc2)[C@@H](c2ccccc2)N2[C@@H](c3ccccc3OCCO)[C@]3(C(=O)Nc4ccc(C#CCCO)cc43)[C@@H](C(=O)NC[C@H](O)c3ccccc3)[C@H]12	0.366	0.45 (inactive)	0.307	0.255	0.557	2.25	1.31	1.28	0.454	1.12	1.32	1.25	1.06	0.847	1.27	0.835	-0.928	0.831	0.891	0.808 (inactive)
C=C(C)[C@@H]1CC=C(C(O)C2C=CC3C(=O)N(C)C(=O)C3N2Nc2ccc([N+](=O)[O-])cc2[N+](=O)[O-])CC1 (stereo not given in full)	0.689	-0.37 (inactive)	0.407	0.158	0.583	2.5	0.005	1.29	0.722	1.14	0.607	1.27	0.512	1	1.24	-0.0675	1.88	0.424	0.799	0.511 (inactive)
COc1ccc([Si](C)(C)[C@@H]2[C@@H](CC(=O)N3CCC[C@H]3CO)O[C@]3(C(=O)N(Cc4ccc(N5CCOC5=O)cc4)c4ccccc43)[C@H]2C)cc1	0.746	0.408 (inactive)	-0.0362	-0.136	0.408	1.02	0.373	1.31	0.509	0.884	1.02	0.783	0.939	0.867	0.441	0.672	0.735	0.646	0.471	-1.83 (inactive)
CN(C)C(=O)[C@]1(Cc2ccccc2)N=C(c2ccc(OCCCO)cc2)O[C@@H]1c1ccccc1CN=[N+]=[N-]	0.981	0.0333 (inactive)	0.34	0.0488	0.582	2.63	0.407	1.31	-0.321	0.922	0.997	1.21	0.438	1.02	1.04	0.287	0.829	0.463	0.569	0.361 (inactive)
COCCCN1C(=O)[C@@]2(c3ccc([N+](=O)[O-])cc3)CC(=O)N(CC34CC5CC(CC(C5)C3)C4)[C@@H]2c2ccc(CO)cc21	-0.0098	0.208 (inactive)	-0.101	-0.0666	0.48	0.373	0.991	0.229	-0.0444	0.728	-0.0041	-0.217	-0.102	-0.753	1	0.232	0.961	0.739	0.115	-0.844 (inactive)

From PubChem BioAssay
